# Reference: article PMC4336329 (PLoS ONE, 2015)
# About 14,000 (4.5%) of roughly 310,000 compounds showed an effect of 50% or more. Effects have a minus sign here. Shown is part of a subset that was picked to be rich in strong results.
# Target: human ether-à-go-go-related gene (hERG) potassium channel (human, UniProt Q12809)
# Assay: primary screen, population patch clamp on CHO cells stably expressing hERG; higher = less effect of the substance
# 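Note: peak tail current of the secondary pulse compared with the same well before compound.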
# Sequence of human ether-à-go-go-related gene (hERG) potassium channel (Q12809 whole entry, looked up): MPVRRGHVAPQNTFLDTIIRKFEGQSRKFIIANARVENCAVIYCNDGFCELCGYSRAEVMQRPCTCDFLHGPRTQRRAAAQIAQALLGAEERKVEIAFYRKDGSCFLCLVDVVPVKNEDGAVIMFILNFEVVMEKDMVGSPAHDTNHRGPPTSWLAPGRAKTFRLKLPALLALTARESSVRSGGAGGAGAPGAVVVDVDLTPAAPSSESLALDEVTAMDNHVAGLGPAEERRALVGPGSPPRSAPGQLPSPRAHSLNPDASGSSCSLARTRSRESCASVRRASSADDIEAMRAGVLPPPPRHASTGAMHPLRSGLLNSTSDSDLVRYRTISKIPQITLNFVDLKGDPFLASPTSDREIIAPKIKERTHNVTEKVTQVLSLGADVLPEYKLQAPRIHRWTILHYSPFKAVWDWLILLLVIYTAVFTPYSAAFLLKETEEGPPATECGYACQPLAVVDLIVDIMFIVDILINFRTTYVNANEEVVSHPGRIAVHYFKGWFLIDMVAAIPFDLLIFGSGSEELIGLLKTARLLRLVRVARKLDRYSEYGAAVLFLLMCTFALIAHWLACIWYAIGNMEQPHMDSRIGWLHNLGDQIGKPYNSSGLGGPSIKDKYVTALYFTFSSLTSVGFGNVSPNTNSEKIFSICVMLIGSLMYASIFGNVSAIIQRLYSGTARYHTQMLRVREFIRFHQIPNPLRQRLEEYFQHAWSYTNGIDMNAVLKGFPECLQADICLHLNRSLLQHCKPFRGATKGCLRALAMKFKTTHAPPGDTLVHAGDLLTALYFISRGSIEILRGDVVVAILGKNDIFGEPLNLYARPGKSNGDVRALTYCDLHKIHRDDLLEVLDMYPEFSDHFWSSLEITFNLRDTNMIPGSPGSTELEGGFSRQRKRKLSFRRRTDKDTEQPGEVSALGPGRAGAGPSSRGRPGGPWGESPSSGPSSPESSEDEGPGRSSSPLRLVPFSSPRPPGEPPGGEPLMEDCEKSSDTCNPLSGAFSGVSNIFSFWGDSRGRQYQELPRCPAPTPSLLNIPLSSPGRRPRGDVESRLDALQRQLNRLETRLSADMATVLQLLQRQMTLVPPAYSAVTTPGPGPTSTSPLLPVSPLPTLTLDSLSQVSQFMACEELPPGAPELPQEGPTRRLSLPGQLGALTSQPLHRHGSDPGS
row,Structure (SMILES),"hERG current change (%, negative = inhibition) at 10uM [%]"
1,COc1ccccc1CCNC(=O)c1ccc(OC)c(OC2CCN(C(C)C)CC2)c1,-46.3
2,CC(C)(C)C(=O)NC(Nc1cccc2cccnc12)C(Cl)(Cl)Cl (stereo not drawn),-1.6
3,O=C1CCN(Cc2ccc(Br)cc2)CCN1CCO,-1.08
4,COc1ccc(OC)c(NC(=O)CSc2nc3ccccc3c(=O)n2CC2CCCO2)c1 (stereo not drawn),-41.2
5,Cc1ccc(C(=O)N/C(=C/c2ccc(C(C)C)cc2)C(=O)NCCCN2CCOCC2)cc1,-65.8
6,CCn1c(C)nc2cc(C(=O)OC)ccc21,14.3
7,CC(Sc1nc(NC(C)(C)C)nc(N(C)C)n1)C(=O)Nc1ccccc1 (stereo not drawn),10.9
8,Cc1cc(NC(=O)CSc2nnc(-c3ccncc3)n2C)n(-c2ccccc2)n1,-21.9
9,c1coc(Cn2c(SCc3nc4ccccc4[nH]3)nnc2-c2cnccn2)c1,-56.3
10,COc1cccc(/C=N/NC(=S)NCCc2ccccc2)c1,10.5
11,CN1CCN(S(=O)(=O)c2cccc([N+](=O)[O-])c2)CC1,18.7
12,COc1ccc(NC(=O)N(Cc2ccc(C)cc2)Cc2cccnc2)c(OC)c1,-10.6
13,Cc1cc(-c2ccc(C)c(S(=O)(=O)NCc3ccc(Br)cc3)c2)on1,-31
14,CC(=O)Nc1ccc(N2CCCCC2)c(C(=O)Nc2cccc(C)c2)c1,-18.1
15,N#Cc1ccc(-c2ccc(OCC(O)CN3CCCCC3)cc2)cc1 (stereo not drawn),-80.7
16,COc1cccc(C2c3[nH]c4ccccc4c3CCN2Cc2cnn(C)c2)c1 (stereo not drawn),-69.6
17,CC(=O)N1CCN=C1SCc1cccc(Cl)c1,-3.91
18,COCCNC(=O)CCc1c(C)nc2c(c(C)nn2-c2ccc(C)c(C)c2)c1C,-3.85
19,CN1CCN(C(=O)/C(=C\c2cccs2)NC(=O)c2ccccc2)CC1,-75.3

row,Structure (SMILES),"hERG current change (%, negative = inhibition) at 10uM [%]"
1,COCCNC(=O)c1c(N)n(Cc2ccco2)c2nc3ccccc3nc12,-6.12
2,COc1ccc(CC(=O)NCC2CCCN(Cc3ccccc3OC)C2)cc1 (stereo not drawn),10.5
3,CCOC(=O)CNC(=S)N(CCCN1CCN(C)CC1)Cc1cccs1,-43.5
4,Cc1ccc(N2CC(C(=O)NC3CC3)CC2=O)cc1Cl (stereo not drawn),10
5,Cc1ccc(/C([O-])=C(/C(=S)NCc2ccco2)[n+]2ccccc2)cc1[N+](=O)[O-],-18
6,O=C(c1ccc(S(=O)(=O)NCc2ccco2)cc1)N1CCN(c2ccc(F)cc2)CC1,-31.5
7,CC(C)(C)OC(=O)CNC(=O)c1nc[nH]c1C(=O)N1CC[NH2+]CC1.[Cl-],4.07
8,CCC(O)C1CCN(Cc2cn(Cc3ccccc3)nc2-c2cc3ccccc3o2)CC1 (stereo not drawn),-65.1
9,CCCCNC(=S)Nc1ccc(F)cc1,20.6
10,CCCn1c(N2CCN(Cc3cccc(C)c3)CC2)nc2c1c(=O)[nH]c(=O)n2C,-53
11,COc1cccc(NC(=O)CC2(CC(=O)O)CCCC2)c1,-39.8
12,O=C(NC1CCN(C(=O)c2cccc([N+](=O)[O-])c2)CC1)c1ccccc1,-32.8
13,OC(CNCCc1ccccc1)c1ccccc1 (stereo not drawn),-0.0558
14,Oc1ccc(CNCC2COc3ccccc3O2)cc1 (stereo not drawn),4.89
15,Cc1noc(C)c1CCC(=O)N1CCCC(N2CCN(c3ccc(F)cc3)CC2)C1 (stereo not drawn),-53.4
16,CCOc1ccc(N2C(=O)CC(Cc3ccc(Br)cc3)C2=O)cc1 (stereo not drawn),5.77
17,COc1ccc(CC(=O)NNC(=O)COc2ccc(Cl)cc2C)cc1S(=O)(=O)N1CCOCC1,-36.1
18,COc1ccc(NC(=O)CSc2nc3c([nH]c4ccccc43)c(=O)n2C)c(OC)c1,19
19,COc1ccccc1CNS(=O)(=O)c1cc(-c2cc(C)no2)ccc1C(C)C,5.07

row,Structure (SMILES),"hERG current change (%, negative = inhibition) at 10uM [%]"
1,Cc1cc(C(=O)Nc2ccc(C)c(S(=O)(=O)N3CCOCC3)c2)c(C)o1,-6.59
2,CCCOc1ccc(C(=O)N2CCN(c3ccc(N)cc3Cl)CC2)cc1,-31.7
3,CCN(CC)S(=O)(=O)c1cc(C)ccc1SC,12.1
4,CCN(/C=N/c1sc2c(c1C#N)CCCCC2)CC,5.56
5,CN1CCN(S(=O)(=O)c2cccc(C(=O)Nc3cc(C(N)=O)cc(C(N)=O)c3)c2)CC1,4.71
6,O=C(O)C(=O)O.O=C(c1ccc([N+](=O)[O-])cc1)N1CCN(Cc2ccccc2[N+](=O)[O-])CC1,-75
7,O=C(O)C(CCCCN1C(=O)C2C3C=CC(C3)C2C1=O)N1C(=O)C2C3C=CC(C3)C2C1=O (stereo not drawn),2.41
8,CC(=O)Nc1ccc(NC(=O)c2ccc([N+](=O)[O-])cc2Cl)cc1,6.15
9,CCOc1ccc(-c2noc(-c3cccnc3)n2)cc1OCC,13.7
10,O=P(O)(Oc1ccccc1)OC(c1ccccc1)C(F)(F)C(F)(F)F (stereo not drawn),27.3
11,COc1ccc(N(CC(=O)N/N=C/c2ccccc2OC)S(=O)(=O)c2ccccc2)cc1,19.9
12,Cc1ccc(CCN2CC(C(=O)NCCc3ccccc3)CC2=O)cc1 (stereo not drawn),-3.16
13,CC1CCCCC1NCC(=O)NCc1ccc(F)cc1.O=C(O)C(=O)O (stereo not drawn),-8.33
14,CCOc1ccc(NC(=O)CCSc2ccc(C)cc2)cc1,8.63
15,Cc1cc(C)nc(/N=C2\NC(=O)CC(C(=O)O)N2CCc2c[nH]c3ccccc23)n1 (stereo not drawn),12.8
16,CCOC(=O)C1CCCN(Cc2c(Cl)cccc2Cl)C1 (stereo not drawn),-6.47
17,O=C(c1ccco1)N1CCN(c2cc(C(F)(F)F)nc3ncnn23)CC1,-16.7
18,O=c1c2ccccc2nc(/C=C/c2ccc([N+](=O)[O-])o2)n1CCCO,-51.7
19,Cc1ccc2[nH]c(=O)c(CN3CCCCC3)c(-c3ccccc3)c2c1,-53.6
